This note sets out measurements from PubChem BioAssay.

Records with an inconclusive call do not appear. The source made the active and inactive calls.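 Rule for the calls, unless noted: active = viability at or below 10% of carrier control in both of two separate runs; inconclusive = viability at or below 10% in only one of the two runs; inactive = the rest.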

A short description of assay [1]: SK-BR-3 cell growth inhibitors, pilot screen, 24 h, human (AID 572).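 Note: compound exposure lasted between 18 and 24 h rather than exactly 24 h; 100% = carrier-treated control wells.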 To be noted: SK-BR-3 viability, CellTiter-Glo luminescence, at 10 µM, stronger effect = lower value.
A short description of assay [2]: HUVEC growth inhibition – cell-based, human, primary screen (AID 575;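 active = viability at or below 30% in both replicate assays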;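 note: 100% = median of untreated cell wells with 0.1% DMSO on each plate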). To be noted: HUVEC proliferation, CellTiter-Glo luminescence, 72 h; at 10 µM; stronger effect = lower value.
Assay [3] in a line: growth inhibitors of H69AR lung tumor, primary screen, human, duplicate replicates (AID 580;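 active = viability at or under a set limit in both replicates, limit being median viability minus 3 SD, cut at about 48% in these data, passing the limit was not always enough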;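 note: 100% = mean luminescence of untreated wells and 0% = no signal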). To be noted: H69AR lung tumor cells viability, ATP luminescence, 72 h; at 10 µM; stronger effect = lower value.
Assay [4] is described as follows: reversal of MRP1-mediated doxorubicin resistance, pilot screen, H69AR cells, doxorubicin co-treatment (AID 601;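 active = viability loss from added drug above about 55%, and viability with drug at most 40%, in both replicates, limit read from the data, passing the limit was not always enough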). To be noted: CellTiter-Glo, 72 h, at 10 µM; for differential viability (reversal): stronger effect = higher value.
Assay [5] can be described thus: 384-well plate pilot, post-Golgi transport modulator project, inhibition of yeast transport mutant growth (AID 636; in the data active = inhibition above about 31%). Particulars: absorbance 615 nm, about 18 h, stronger effect = higher value.
Assay [6] in a line: growth suppression of yeast trafficking mutant, preliminary HTS, modulators of trafficking downstream of Golgi apparatus project, 1536-format plate, OD 615 nm (AID 637; in the data active = inhibition above about 30%). To be noted: yeast transport mutant growth, absorbance 615 nm, 18 h; stronger effect = higher value.
Assay [7] is described as follows: OD615 S. cerevisiae growth inhibition, permissive medium, pilot counter-assay, permissive growth control for S. cerevisiae lifespan shortening project (AID 705;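 active = growth inhibition above 25% in both replicates, a cutoff set 3 SD above the mean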). To be noted: OD615, 24 h, at 10 µM, stronger effect = higher value.
The nature of assay [8]: Restrictive medium S. cerevisiae growth inhibition, OD615, pilot screen of yeast lifespan reduction project, restrictive growth control (AID 706;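 active = growth inhibition above a set limit, 3 SD over mean compound inhibition, in both replicates, cut at about 43% in these data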;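 note: modified DeaD lifespan yeast strain shifted to restrictive glucose medium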). To be noted: OD615, 48 h, at 10 µM, stronger effect = higher value.
A short description of assay [9]: viability gain of MRP-1-high H69AR cells under doxorubicin, pilot screen, MRP-1 activator project, CellTiter-Glo, duplicate (AID 807;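 active = viability increase at or above a cutoff of the median across tested compounds plus 3 SD, cut at about 8.5% in these data, passing the limit was not always enough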;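 note: compound pretreatment 18-22 h then 72 h combined with doxorubicin; 0% = doxorubicin alone and 100% = vehicle without doxorubicin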). To be noted: H69AR viability with doxorubicin, CellTiter-Glo luminescence; at 10 µM; stronger effect = higher value.
Assay [10] in a line: growth suppression of beta-catenin knockout HCT116, pilot screen, human colon tumor cells (AID 823;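 active = cell viability at or below a set limit in both duplicate runs, the limit being the all-compound median minus 4 SD, cut at about 23% in these data, passing the limit was not always enough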;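 note: 0% = wells killed by 20 µM Hyamine and 100% = untreated DMSO cell wells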). To be noted: CellTiter-Glo, 60 h, at 10 µM, stronger effect = lower value.
Assay [11] in a line: growth suppression of PTEN-deleted HCT116, pilot screen, cell-based, HCT116 clonal line, CellTiter-Glo (AID 824;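 active = viability at or below 27.92% in each of two runs, the all-compound median minus 4 SD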;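 note: 0% = 20 µM Hyamine control and 100% = vehicle cell control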). To be noted: 60 h, at 10 µM, stronger effect = lower value.
Assay [12] in a line: inhibitors of the yeast RAM network, pilot screen, dse1pr::URA3 reporter, 5-FOA selection (AID 869;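 active = inhibition over a set limit, the all-compound mean plus 3 SD, in both replicate runs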;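 note: 0% = DMSO wells with no growth and 100% = 10 µM 1-NA-PP1 with full growth; RAM network block rescues cells from 5-FOA so hits raise OD615 growth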). Particulars: S. cerevisiae dse1pr::URA3 5-FOA growth, OD615, 2 d; at 10 µM; stronger effect = higher value; strain carries analog-sensitive mutant Cbk1 kinase.
Assay [13] in a line: RAM signaling pathway blockade in yeast – S. cerevisiae, Pdr1DBD-CYC8 efflux-inhibited sensitized strain, primary screen (AID 1298;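 active = RAM network inhibition above 8.4% in each of two replicates, 3 SD over the compound average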;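 note: 0% = DMSO untreated cells without growth and 100% = 10 µM 1-NA-PP1 full growth; higher means more yeast growth rescued from 5-FOA killing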). Particulars: S. cerevisiae cbk1-as DSE1-URA3 strain, 5-FOA growth OD615, 2 d; at 50 µM; stronger effect = higher value.
The mark [14] stands for this setting: H69AR cells + 2 uM doxorubicin, measured here: viability with 2 uM doxorubicin, stronger effect = lower value.
[15] abbreviates: H69AR cells, compound alone cytotoxicity.

On to `Cn1c(C(=O)Nc2ccc3c(c2)OCO3)cc2c(=O)n(C)c3ccccc3c21`, for which the viability was 73% (inactive) in assay [1]; 72.6% (inactive) in assay [2]; 34.2% (active) in assay [3]; 26.6% in assay [4] (setting [14]); 34.2% in assay [4] (setting [15]); 92.4% (inactive) in assay [10]. In addition, in assay [11], the viability was 91.5% (inactive). Also, in assay [4] (H69AR cells + 2 uM doxorubicin), the differential viability (reversal) was 7.56% (inactive). Moreover, the values for the inhibition in assay [5], in assay [6] and in [12] were -2.18% (inactive), 2% (inactive) and 3.22% (inactive), respectively. Moreover, the growth inhibition in [7] was -4.94% (inactive); in assay [8] it was -3.57% (inactive). In addition, the viability increase in [9] was -2.91% (inactive). Further, the RAM network inhibition in assay [13] was 4.86% (inactive).
For the compound `CCOC(=O)N1CCN(C(=O)c2cnn(-c3ccccc3)c2NC(=O)c2ccccc2F)CC1`, the viability was 102% (inactive) in assay [1]; 98.8% (inactive) in assay [2]; 92% (inactive) in assay [3]; 80% in [4] (setting [14]); 92% in assay [4] (setting [15]); 99.4% (inactive) in [10]. In addition, the viability in [11] is 102% (inactive). In addition, the differential viability (reversal) in assay [4] (H69AR cells + 2 uM doxorubicin) is 12% (inactive). Moreover, the inhibition in assay [5] is -4% (inactive); in assay [6], -0.73% (inactive); in assay [12] it was -0.065% (inactive). The figures for the growth inhibition in [7] and in assay [8] were 0.625% (inactive) and -2.95% (inactive), respectively. The viability increase in assay [9] was -1.55% (inactive). In addition, in assay [13], the RAM network inhibition was 1.56% (inactive).
For the compound `Cc1cccc(OCC(=O)Nc2ccc(N3CCCC3)cc2)c1C`, the viability in assay [1] is 112% (inactive); in assay [2], 88.2% (inactive); in [4] (setting [14]), 59.7%; in [4] (setting [15]), 56.5%; in [10], 72.4% (inactive); in [11], 84.8% (inactive). The differential viability (reversal) in assay [4] (H69AR cells + 2 uM doxorubicin) is -3.12% (inactive). Also, the inhibition is -9.2% (inactive) in assay [5], 1.64% (inactive) in [6] and 2.95% (inactive) in assay [12]. The growth inhibition was 15.7% (inactive) in [7] and 14.8% (inactive) in [8]. In addition, in assay [9], the viability increase was -3.79% (inactive). For the same compound, the RAM network inhibition in assay [13] is 5.36% (inactive).
Regarding `CCn1c(C(C#N)/C(=N\S(=O)(=O)c2cccs2)c2ccccc2)nc2ccccc21` (centres undefined), the viability in assay [1] is 112% (inactive); in [2], 96.2% (inactive); in [3], 81.7% (inactive); in [4] (setting [14]), 94.3%; in [4] (setting [15]), 81.7%; in assay [10] it was 87.4% (inactive). The viability in assay [11] is 90.2% (inactive). Besides, the differential viability (reversal) in [4] (H69AR cells + 2 uM doxorubicin) is -12.6% (inactive). The inhibition was 0.26% (inactive) in assay [5], -1.15% (inactive) in assay [6] and 1.55% (inactive) in assay [12]. Also, the growth inhibition in [7] was -26.8% (inactive); in assay [8], -15% (inactive). Besides, in [9], the viability increase was -3.19% (inactive). Besides, the RAM network inhibition in [13] was 5.16% (inactive).
Take `CCN(CC)S(=O)(=O)c1ccc2c(c1)nc(SCn1nnc3ccccc3c1=O)n2CC`: the viability in assay [1] is 74% (inactive); in [2], 81.1% (inactive); in [3] it was 83.2% (inactive); in [4] (setting [14]), 74.6%; in [4] (setting [15]), 83.2%; in assay [10], 90.7% (inactive). In assay [11], the viability was 103% (inactive). For the same compound, the differential viability (reversal) in assay [4] (H69AR cells + 2 uM doxorubicin) was 8.64% (inactive). Further, the inhibition in assay [5] was -4.93% (inactive); in assay [6] it was -2.36% (inactive); in assay [12], 2.54% (inactive). For the same compound, the growth inhibition is -1.67% (inactive) in assay [7] and -5.42% (inactive) in assay [8]. Further, the viability increase in [9] is 2.88% (inactive). Besides, in [13], the RAM network inhibition is 7.57% (inactive).
Turning to `Cc1ccc(S(=O)(=O)N(CC(=O)N2CCC(C(N)=O)CC2)Cc2ccc(F)cc2)cc1`, the viability is 93% (inactive) in [1]; 110% (inactive) in assay [2]; 100% (inactive) in assay [3]; 88.8% in [4] (setting [14]); 100% in [4] (setting [15]); 97.5% (inactive) in assay [10]. For the same compound, in assay [11], the viability was 87.2% (inactive). Further, in assay [4] (H69AR cells + 2 uM doxorubicin), the differential viability (reversal) was 11.3% (inactive). Further, the inhibition in [5] is -3.87% (inactive); in [6], -3.45% (inactive); in assay [12], -0.07% (inactive). Besides, the growth inhibition in assay [7] was -1.11% (inactive); in assay [8], 2.36% (inactive). Moreover, the viability increase in assay [9] was -2.26% (inactive). Also, the RAM network inhibition in assay [13] was 1.49% (inactive).
Take `CCOc1ccc(NS(=O)(=O)c2cc(Cl)ccc2OC)cc1`: the viability in assay [1] was 102% (inactive); in assay [2] it was 91% (inactive); in assay [3], 70.8% (inactive); in assay [4] (setting [14]), 92.9%; in [4] (setting [15]) it was 70.8%; in assay [10] it was 75.1% (inactive). For the same compound, the viability in assay [11] was 76.2% (inactive). Also, in assay [4] (H69AR cells + 2 uM doxorubicin), the differential viability (reversal) is -22.1% (inactive). In addition, the inhibition in assay [5] was -6.93% (inactive); in assay [6] it was -5.09% (inactive); in assay [12] it was 0.335% (inactive). Moreover, the figures for the growth inhibition in [7] and in assay [8] were -10.7% (inactive) and -13.3% (inactive), respectively. Further, in [9], the viability increase is -2.64% (inactive). Besides, the RAM network inhibition in [13] was 0.17% (inactive).
Regarding `CCOC(=O)Cn1c(CN(C)Cc2ccccc2)nc2c1c(=O)n(C)c(=O)n2C`, the viability in [1] is 94% (inactive); in assay [2], 112% (inactive); in [3], 87.1% (inactive); in assay [4] (setting [14]), 96.6%; in assay [4] (setting [15]) it was 87.1%; in assay [10], 82.9% (inactive). Besides, the differential viability (reversal) in assay [4] (H69AR cells + 2 uM doxorubicin) was -9.54% (inactive). Besides, the inhibition was -7.43% (inactive) in assay [5], 0.18% (inactive) in assay [6] and 0.24% (inactive) in [12]. Besides, the growth inhibition in assay [7] was -28.8% (inactive); in assay [8], -4.63% (inactive). In addition, the viability increase in assay [9] is -2.98% (inactive). In assay [13], the RAM network inhibition is -0.42% (inactive).
As for `Cc1ccc(C)n1-c1ccc(-n2cnnn2)cc1`, the viability in [1] is 103% (inactive); in assay [2], 97.5% (inactive); in [4] (setting [14]) it was 76.6%; in assay [4] (setting [15]), 52.4%; in assay [10] it was 9.95% (active); in [11], 10.3% (active). In addition, the differential viability (reversal) in [4] (H69AR cells + 2 uM doxorubicin) is -24.2% (inactive). The inhibition is -3.47% (inactive) in assay [5], -1.09% (inactive) in assay [6] and 1.65% (inactive) in assay [12]. The growth inhibition was -9.52% (inactive) in assay [7] and 0.21% (inactive) in assay [8]. The viability increase in assay [9] was -7.7% (inactive). Besides, the RAM network inhibition in [13] is 5.78% (inactive).
Turning to `c1ccc(-c2nnc(SCc3nc4ccccc4[nH]3)o2)cc1`, the viability in assay [1] was 94% (inactive); in [2], 98.9% (inactive); in assay [3], 88.8% (inactive); in assay [4] (setting [14]), 85.8%; in assay [4] (setting [15]), 88.8%; in assay [10] it was 93.5% (inactive). Moreover, in assay [11], the viability is 88.8% (inactive). Besides, in assay [4] (H69AR cells + 2 uM doxorubicin), the differential viability (reversal) is 2.98% (inactive). The inhibition in assay [5] was -5.6% (inactive); in assay [6] it was 0.91% (inactive); in assay [12] it was 1.33% (inactive). Further, the growth inhibition in assay [7] is 7.59% (inactive). The viability increase in [9] was -5.05% (inactive). Also, in assay [13], the RAM network inhibition is 1.69% (inactive).
Turning to `COC(=O)c1[nH]c2c(c1C)C(=O)CC(c1cc(OC)ccc1OC)C2` (centres undefined), the viability in [1] is 98.5% (inactive); in assay [3] it was 14.9% (active); in assay [4] (setting [14]), 51.9%; in [4] (setting [15]), 14.9%; in [10], 34.6% (inactive); in assay [11], 29.4% (inactive). Moreover, the differential viability (reversal) in [4] (H69AR cells + 2 uM doxorubicin) was -37% (inactive). For the same compound, the inhibition in [5] is -6.8% (inactive); in assay [6] it was -6.33% (inactive). For the same compound, the growth inhibition in assay [7] was -10.4% (inactive); in assay [8], -8.8% (inactive). Besides, in [9], the viability increase is -5.77% (inactive). Moreover, in assay [13], the RAM network inhibition was 1.94% (inactive).
